Test results published in PubChem BioAssay.
Calls of active or inactive are those of the source. Unless noted, how the calls were made is not given here.

Assays:
[1] = HepG2 liver cancer cell viability effects, profiling panel, resazurin fluorescence, 24 h, PK04 Diversity Set (AID 1172); conditions: higher = more signal
[2] = basal S. cerevisiae growth modulation, no modifier, primary screen, OD600, strain BY4716, 24 h, basal condition (AID 1173); conditions: OD600, 24 h, higher = more signal, called active from +8 up or from −8 down
[3] = MM1S myeloma cell viability, profiling panel, resazurin fluorescence, basal, 24 h, PK04 Diversity Set (AID 1174); conditions: higher = more signal, called active from +8 up or from −8 down;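 further: MM1S multiple myeloma cell line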
[4] = molecular target: Dihydroorotate dehydrogenase (quinone), mitochondrial (Plasmodium falciparum (isolate 3D7)) (UniProt Q08210); assay: PfDHODH enzyme inhibitors, primary screen, biochemical, C-terminal His tag, absorbance 600 nm (AID 1175); conditions: DCIP absorbance 600 nm, higher = more signal, called active from +8 up or from −8 down;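 further: recombinant parasite enzyme with a five histidine tag at its C terminus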
[5] = P. aeruginosa biofilm formation inhibitors, primary screen, strain PAO1, LB-PBS medium, absorbance 600 nm (AID 1176); conditions: P. aeruginosa PAO1 growth/biofilm, A600, 12 h; higher = more signal
[6] = S. cerevisiae RM11-1a growth modifiers, primary screen, strain RM11-1a, OD600, basal, 24 h (AID 1177); conditions: OD600, 24 h, higher = more signal, called active from +8 up or from −8 down;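 further: cultures grown under basal conditions with no added stressor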
[7] = E. coli acrAB mutant growth effects, primary screen, E. coli filamentation inducers, strain DRC39, OD650, 24 h (AID 1178); conditions: higher = more signal, called active from +8 up or from −8 down;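 further: growth measured as culture turbidity by optical density at 650 nm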
[8] = E. coli acrAB mutant growth effects, primary screen, E. coli filamentation inducers, strain DRC39, OD650, 48 h (AID 1179);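 further: screen aims at cell division blockers that make cells filament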; conditions: E. coli DRC39 delta-acrAB growth, higher = more signal, called active from +8 up or from −8 down
[9] = RPMI8226 myeloma cell viability, profiling panel, resazurin fluorescence, basal, 24 h, PK04 Diversity Set (AID 1180); conditions: higher = more signal;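 further: RPMI8826 multiple myeloma cell line at 5000 cells per well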
[10] = molecular target: E3 ubiquitin-protein ligase XIAP (Homo sapiens) (UniProt P98170); assay: XIAP binders, primary screen, biophysical, small-molecule microarray, fluorescence 635 nm (AID 1181); conditions: small-molecule microarray binding, higher = more signal;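 further: score merges 667 nm emission and signal to noise over triplicate slides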
[11] = tested on: XIP peptide (Xip251-270) binding; assay: small-molecule binders of XIP peptide, primary screen, biochemical, small-molecule microarray, fluorescence 635/667 nm, 0.1 µg/mL protein (AID 1182); conditions: fluorescent protein binding, 635 nm, higher = more signal, called active from +8 up or from −8 down
XIP peptide (Xip251-270) = assay: small-molecule binders of XIP peptide, primary screen, biochemical, small-molecule microarray, fluorescence 635/667 nm, 0.5 µg/mL protein (AID 1183); conditions: small-molecule microarray binding, fluorescence 635 nm; higher = more signal
[12] = Plasmodium falciparum growth inhibition, primary screen, strain 3D7, DAPI fluorescence, 100 nL (AID 1184);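 further: parasites grown inside human red blood cells in medium with human serum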; conditions: P. falciparum 3D7 growth, 3 d, higher = more signal
[13] = molecular target: Homeobox protein Hox-A13 (Mus musculus) (UniProt Q62424); assay: inhibitors of HoxA13-DNA binding, primary screen, biochemical, fluorescence polarization, labeled oligonucleotide (AID 1185); conditions: 15 min, higher = more signal, called active from +8 up or from −8 down
[14] = inhibitors of hydroxyurea-induced Chk1 phosphorylation, primary screen, imaging, HeLa, phospho-Chk1 antibody, percent positive cells (AID 1186); conditions: hydroxyurea-induced phospho-Chk1 immunofluorescence imaging, higher = more signal
[15] = inhibitors of hydroxyurea-induced Chk1 phosphorylation, primary screen, imaging, HeLa, phospho-Chk1 nuclear intensity (AID 1187); conditions: hydroxyurea-induced phospho-Chk1 immunofluorescence imaging, higher = more signal

Dihydroorotate dehydrogenase (quinone), mitochondrial (Plasmodium falciparum (isolate 3D7)), sequence (Q08210 whole entry, looked up): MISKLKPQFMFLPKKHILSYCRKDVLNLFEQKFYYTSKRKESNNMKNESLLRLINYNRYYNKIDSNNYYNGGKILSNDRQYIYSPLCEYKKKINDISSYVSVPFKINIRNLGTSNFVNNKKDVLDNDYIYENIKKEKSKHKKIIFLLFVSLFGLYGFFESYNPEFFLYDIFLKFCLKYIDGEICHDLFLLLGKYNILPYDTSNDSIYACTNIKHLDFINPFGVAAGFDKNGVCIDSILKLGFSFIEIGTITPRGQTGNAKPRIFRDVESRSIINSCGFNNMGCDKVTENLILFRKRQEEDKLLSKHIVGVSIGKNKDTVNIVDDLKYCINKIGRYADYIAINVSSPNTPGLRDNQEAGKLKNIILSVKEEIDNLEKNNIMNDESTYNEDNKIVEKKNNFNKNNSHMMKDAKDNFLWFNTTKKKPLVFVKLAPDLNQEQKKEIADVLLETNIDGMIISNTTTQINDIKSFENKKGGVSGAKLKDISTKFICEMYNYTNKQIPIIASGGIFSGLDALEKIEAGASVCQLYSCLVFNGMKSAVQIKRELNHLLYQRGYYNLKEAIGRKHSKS
E3 ubiquitin-protein ligase XIAP (Homo sapiens), sequence (P98170 whole entry, looked up): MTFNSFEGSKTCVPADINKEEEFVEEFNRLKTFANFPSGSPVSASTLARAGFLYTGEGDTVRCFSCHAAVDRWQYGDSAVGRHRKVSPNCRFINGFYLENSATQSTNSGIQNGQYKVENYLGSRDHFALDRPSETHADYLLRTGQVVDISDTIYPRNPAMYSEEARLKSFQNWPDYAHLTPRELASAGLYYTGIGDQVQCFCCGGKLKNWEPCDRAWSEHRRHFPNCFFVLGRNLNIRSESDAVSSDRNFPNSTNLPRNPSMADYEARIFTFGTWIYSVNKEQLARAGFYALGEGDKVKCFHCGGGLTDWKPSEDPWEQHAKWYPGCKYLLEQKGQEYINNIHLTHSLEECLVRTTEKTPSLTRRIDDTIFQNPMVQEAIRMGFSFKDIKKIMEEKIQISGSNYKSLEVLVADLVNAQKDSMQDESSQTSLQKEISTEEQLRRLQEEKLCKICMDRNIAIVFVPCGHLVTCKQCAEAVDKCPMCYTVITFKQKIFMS
Homeobox protein Hox-A13 (Mus musculus), sequence (Q62424 whole entry, looked up): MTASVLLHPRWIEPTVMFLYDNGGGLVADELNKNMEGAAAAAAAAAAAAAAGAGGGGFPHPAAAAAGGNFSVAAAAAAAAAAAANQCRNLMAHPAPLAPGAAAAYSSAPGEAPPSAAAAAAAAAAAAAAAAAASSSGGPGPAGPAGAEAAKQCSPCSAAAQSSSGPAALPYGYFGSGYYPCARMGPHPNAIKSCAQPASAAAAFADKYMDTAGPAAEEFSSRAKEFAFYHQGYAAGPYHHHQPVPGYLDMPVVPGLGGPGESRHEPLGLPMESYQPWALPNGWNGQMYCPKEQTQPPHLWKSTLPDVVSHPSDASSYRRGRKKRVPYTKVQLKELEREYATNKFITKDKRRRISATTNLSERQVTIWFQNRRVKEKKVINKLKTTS

SMILES | z-score [1] | z-score [2] | z-score [3] | composite z-score [4] | z-score [5] | z-score [6] | z-score [7] | z-score [8] | z-score [9] | composite z-score [10] | composite z-score [11] | composite z-score (XIP peptide (Xip251-270)) | z-score [12] | z-score [13] | z-score [14] | z-score [15]
C=C(/C(=C/C[C@H](OC(C)=O)c1ccc(CO)o1)c1cc(C(=O)OC)ccc1OC)C(C)C | -0.783 | 0.18 (inactive) | -1.14 (inactive) | -3.65 (inactive) | -0.0342 (inactive) | 0.447 (inactive) | -1.42 (inactive) | -0.94 (inactive) | -1.34 | -0.0807 | -0.508 (inactive) | -0.567 | -2.09 | -4.8 (inactive) | -0.33 (inactive) | -0.286 (inactive)
C=CCN1C(=O)[C@]2(O[C@H](CCn3cc([C@H](O)c4ccccc4)nn3)[C@@H]([Si](C)(C)c3ccc(OC)cc3)[C@@H]2C)c2cc(N3CCC3=O)ccc21 | 0.0514 | 0.743 (inactive) | -1.85 (inactive) | 1.04 (inactive) | 0.0245 (inactive) | 2.44 (inactive) | 0.518 (inactive) | -0.0117 (inactive) | -1.67 | 0.0623 | 0.393 (inactive) | 0.128 | -2.89 | -5.76 (inactive) | -0.318 (inactive) | -0.171 (inactive)
COc1ccc(CCNC(=O)[C@@]2(Sc3ccc(C)cc3)CC(=O)N(C3Cc4ccccc4C3)[C@@H]2c2ccc(CO)cc2I)cc1 | 0.0641 | -3.1 (inactive) | -2.13 (inactive) | 0.371 (inactive) | -0.171 (inactive) | 1 (inactive) | 0.0559 (inactive) | -0.325 (inactive) | -1.43 | 0.148 | -0.0449 (inactive) | 0.81 | -0.725 | -2.4 (inactive) | 0.136 (inactive) | 0.684 (inactive)
COC(=O)[C@@]1(Cc2ccc(OC)cc2)[C@@H]2C(=CC(=O)[C@H]2CC(=O)C(=O)N2CCCC2)CN1C(=O)c1ccccc1 | 1.82 | 1.1 (inactive) | -0.846 (inactive) | 1.7 (inactive) | -0.374 (inactive) | 0.423 (inactive) | -0.0187 (inactive) | 0.798 (inactive) | -0.663 | -0.0118 | -0.406 (inactive) | 0.161 | -0.918 | -2.39 (inactive) | -0.0101 (inactive) | -0.277 (inactive)
COc1ccc(CCNC(=O)[C@@]2(C)c3ccccc3C(=O)N(C(C)C)[C@H]2c2ccc(CO)cc2)cc1 | -0.848 | -0.51 (inactive) | 0.0132 (inactive) | 0.12 (inactive) | -0.149 (inactive) | -0.54 (inactive) | -0.166 (inactive) | 0.0299 (inactive) | 0.332 | -0.252 | -0.15 (inactive) | 0.388 | -0.57 | -2.77 (inactive) | 0.0394 (inactive) | -0.33 (inactive)
C=C(COC)/C(=C/C[C@@H](OC(=O)c1ccncc1)c1ccc(CO)o1)c1cc(C(=O)OC)ccc1OC | 0.755 | -0.439 (inactive) | 0.0477 (inactive) | -2.14 (inactive) | 1.03 (inactive) | 0.0707 (inactive) | 1.19 (inactive) | 1.03 (inactive) | 0.515 | 1.7 | 0.215 (inactive) | 0.838 | -0.644 | -4.26 (inactive) | -0.255 (inactive) | -0.162 (inactive)
C=CCOC(=O)[C@H]1[C@@H]2C(=O)O[C@@H](c3ccccc3)[C@@H](c3ccccc3)N2[C@@H](c2ccc(OCCOC(=O)[C@H]3C[C@H]4C(=O)N[C@@H](CCCCN(C)C)C(=O)N4[C@H]3c3ccc(O)cc3)cc2)[C@]12C(=O)Nc1ccc(I)cc12 | 0.0141 | -0.526 (inactive) | -0.934 (inactive) | 0.341 (inactive) | 0.739 (inactive) | -0.0228 (inactive) | -0.624 (inactive) | -1.24 (inactive) | -0.973 | -0.0819 | 0.768 (inactive) | 0.791 | -0.193 | -4.89 (inactive) | 0.622 (inactive) | -0.163 (inactive)
COC(=O)C[C@H]1O[C@]2(C(=O)N(C)c3ccccc32)[C@@H](C)[C@@H]1[Si](C)(C)F | 0.951 | -2.55 (inactive) | 1.55 (inactive) | -1.49 (inactive) | 0.908 (inactive) | -2.64 (inactive) | 1.51 (inactive) | 0.847 (inactive) | 2.42 | 0.103 | -0.0066 (inactive) | 0.181 | 0.522 | -1.19 (inactive) | 0.23 (inactive) | 0.843 (inactive)
COc1ccc(C(O)C2C=CC3C(=O)N(Cc4ccccc4)C(=O)C3N2n2cnnc2)cc1OCc1ccccc1 (stereo not drawn) | -0.299 | 0.278 (inactive) | 0.708 (inactive) | -0.265 (inactive) | 1.13 (inactive) | -0.271 (inactive) | 1.31 (inactive) | -0.48 (inactive) | 0.329 | 0.035 | 0.442 (inactive) | 0.159 | -0.951 | -2.23 (inactive) | -0.537 (inactive) | -0.462 (inactive)
COC(=O)[C@@]1(CCS(=O)(=O)c2ccccc2)N=C(c2ccc(OCCCO)cc2)O[C@H]1c1ccccc1CN=[N+]=[N-] | -0.882 | 1.38 (inactive) | -3.13 (inactive) | 0.484 (inactive) | 0.92 (inactive) | 0.642 (inactive) | 0.163 (inactive) | -0.154 (inactive) | -2.55 | 0.316 | 1.24 (inactive) | 0.769 | -2.07 | -0.977 (inactive) | -0.395 (inactive) | -0.74 (inactive)
CCOC(=O)C[C@H]1[C@H](OC(=O)c2ccc(-c3ccccc3)cc2)[C@@H](NC(=O)Cc2ccc(OC)cc2)c2cc(OCCCO)ccc2N1C(=O)c1ccccc1 | -0.616 | 0.695 (inactive) | -0.113 (inactive) | 0.11 (inactive) | -0.252 (inactive) | 0.87 (inactive) | 0.303 (inactive) | 0.339 (inactive) | 0.0662 | 0.15 | -0.243 (inactive) | -0.464 | -0.791 | -2.14 (inactive) | 0.2 (inactive) | 0.106 (inactive)
Cc1nc2cc(Br)ccc2c(=O)o1 | 0.817 | -0.691 (inactive) | 0.065 (inactive) | -0.442 (inactive) | -0.214 (inactive) | -1.08 (inactive) | 0.705 (inactive) | 1.42 (inactive) | 1.21 | -0.0426 | 0.312 (inactive) | 0.139 | -0.973 | 0.0804 (inactive) | -0.131 (inactive) | 0.134 (inactive)
C=CCC(OC(C)=O)[C@@H]1[C@@H](N(Cc2cccc3ccccc23)C(=O)c2ccc(-c3ccccc3)cc2)c2cc(OCCCO)ccc2N1C(=O)c1ccc2ccccc2c1 (stereo partly drawn) | 0.256 | 1.04 (inactive) | 0.163 (inactive) | -0.149 (inactive) | 0.845 (inactive) | 0.132 (inactive) | 0.0986 (inactive) | 0.295 (inactive) | 1.23 | 0.0463 | -0.176 (inactive) | 0.0439 | -1.55 | -1.35 (inactive) | 0.145 (inactive) | -0.0284 (inactive)
C=C(CCCC)C(=O)CC[C@@H](OC(=O)c1ccccc1-c1ccccc1C(=O)O)c1ccc(OCCO)cc1 | -0.268 | -1.78 (inactive) | -0.276 (inactive) | -1.25 (inactive) | 0.956 (inactive) | -0.585 (inactive) | -0.0062 (inactive) | -0.297 (inactive) | 0.692 | -0.182 | 0.175 (inactive) | 0.602 | -2.46 | -5.5 (inactive) | 0.431 (inactive) | 0.362 (inactive)
O=C1C[C@]2(c3ccc([N+](=O)[O-])cc3)C(=O)N(CC(F)(F)F)c3cc(CO)ccc3[C@H]2N1C1CCCCC1 | 0.0882 | 0.434 (inactive) | 0.679 (inactive) | -1.69 (inactive) | -0.686 (inactive) | -0.0434 (inactive) | 0.235 (inactive) | 0.16 (inactive) | 0.964 | -0.273 | -0.0975 (inactive) | 0.0582 | -0.762 | -1.39 (inactive) | -0.219 (inactive) | -0.125 (inactive)
CC(C)N1C(=O)[C@@]2(Cc3ccccc31)c1ccccc1C(=O)N(Cc1ccccc1Cl)[C@H]2c1ccc(CO)cc1 | 1.07 | -1.87 (inactive) | 0.845 (inactive) | -4.26 (inactive) | 0.31 (inactive) | -1.6 (inactive) | 0.344 (inactive) | 0.659 (inactive) | 1.32 | 0.257 | -0.26 (inactive) | 0.388 | -0.113 | -0.978 (inactive) | -0.339 (inactive) | -0.458 (inactive)
CC(C)N1C(=O)C[C@@](C(=O)NCC(F)(F)F)(c2ccc([N+](=O)[O-])cc2)[C@H]1c1ccc(CO)cc1 | -0.228 | -0.957 (inactive) | 1.26 (inactive) | -0.297 (inactive) | 0.255 (inactive) | -1.09 (inactive) | 0.818 (inactive) | 0.629 (inactive) | 0.939 | -0.0448 | 0.0334 (inactive) | 0.202 | -1.38 | -2.67 (inactive) | -0.317 (inactive) | -0.273 (inactive)
COc1ccc(-c2cc3c(c(-c4ccc(Oc5ccccc5)cc4)n2)[Si](C(C)C)(C(C)C)OC3)cn1 | -1.05 | 1.07 (inactive) | -0.29 (inactive) | 0.568 (inactive) | -0.0391 (inactive) | 1.24 (inactive) | -0.794 (inactive) | -0.973 (inactive) | -0.698 | -0.0326 | -0.0527 (inactive) | 0.0792 | -1.34 | -1.79 (inactive) | -0.265 (inactive) | 0.0655 (inactive)
